Test results taken from PubChem BioAssay (EPA / NIEHS).
A structure can be active in one record and inactive in another. The source made the active and inactive calls. Rule for the calls: active = hit-call score of the fitted dose curve at least 0.9, where 1 is the maximum; inactive = score below 0.9.

The compounds below were run on Transforming growth factor beta 1 (TGFb1), TGFB1 (gene 7040) (assay: BSK_KF3CT_TGFb1: BioMAP Diversity Plus: KF3CT Assay for Transforming growth factor beta 1 (TGFb1) Biomarker Activity (AID 2283072)). Details: primary human keratinocytes with fibroblasts; actives raise or lower the signal.
Experimental: BSK_KF3CT is a cell-based, multiplexed-readout assay that uses keratinocytes and foreskin fibroblasts, a human skin primary cell co-culture, with measurements taken at 24 hours after chemical dosing in a 96-well plate.BSK_KF3CT_TGFb1 is an assay component measured in the BSK_KF3CT assay. It measures TGF-b1 antibody related to regulation of gene expression using ELISA technology.Data from the assay component BSK_KF3CT_TGFb1 was analyzed into 1 assay endpoint. This assay endpoint, BSK_KF3CT_TGFb1, was analyzed with bidirectional fitting relative to DMSO as the negative control and baseline of activity. Using a type of binding reporter, gain or loss-of-signal activity can be used to understand changes in the signaling as they relate to the gene TGFB1. Furthermore, this assay endpoint can be referred to as a primary readout, because this assay has produced multiple assay endpoints where this one serves a signaling function. To generalize the intended target to other relatable targets, this assay endpoint is annotated to the growth factor intended target family, where the subfamily is transforming growth factor beta.
The levels of cell surface (or secreted, indicated by the prefix "s") biomarker endpoints were measured by ELISA. Overt cytotoxicity to cells in confluent adherent cultures (all systems other than the BT system) was assessed by measuring total protein levels using sulforhodamine B (SRB) staining in parallel cultures at the time of biomarker measurements, indicated as SRB endpoints. For proliferation assays for adherent cell types, individual cell types are cultured at sub-confluence and relative cell numbers quantified by SRB staining at time points optimized for each system (48 h: 3C and CASM3C systems; 72 h: BT and HDF3CGF systems; 96 h: SAg system). SRB was performed by staining cells with 0.1% SRB after fixation with 10% TCA and reading wells at 560 nm.Viability and proliferation of PBMC (T cells) was quantified by Alamar Blue reduction for the SAg and BT systems. For PBMC viability (referred to as PBMC Cytotoxicity within the assay endpoint names), cells were plated (75,000/well in a 96-well plate) and then chemical samples added for 1 h before addition of activators, SEB and TSST-1 (20 ng/mL final concentration each). Cells were incubated for 90 h. Then, Alamar Blue (20 uL/well) (Invitrogen, Cat DAL1100) was added for 6 h, and the plates were read with a fluorescence microplate reader at 546/580 nm (excitation/emission). For PBMC proliferation, cells were plated and activated as above but incubated for only 16 h prior to addition of Alamar Blue. Plates were read after 6 h.

Row | SMILES | outcome | AC50
1 | COS(=O)(=O)OC | inactive | –
2 | O=C(O)C(F)(F)C(F)(F)C(F)(F)C(F)(F)C(F)(F)F | inactive | –
3 | NS(=O)(=O)C(F)(F)C(F)(F)C(F)(F)C(F)(F)C(F)(F)C(F)(F)C(F)(F)C(F)(F)F | – | 9.43 µM (active)
4 | Clc1ccc(Cl)cc1 | inactive | –
5 | CN(C)c1nc(=O)n(C2CCCCC2)c(=O)n1C | inactive | –
6 | CO/C=C(/C(=O)OC)c1ccccc1COc1cccc(C(F)(F)F)n1 | – | 5.13 µM (active)
7 | CCOCCOC(C)=O | inactive | –
8 | CCCN(CCC)N=O | inactive | –
9 | O=C(N[C@H]1CN2CCC1CC2)c1cc2ccoc2cn1 | inactive | –
10 | Cc1ccccc1CO[C@@H]1C[C@@]2(C(C)C)CC[C@]1(C)O2 | inactive | –
11 | Clc1ccc(C(Cl)(Cl)Cl)cc1 | inactive | –
12 | N#Cc1ccc(N(CC(N)=O)CC(F)(F)F)cc1C(F)(F)F | inactive | –
13 | Oc1c(Cl)c(Cl)c(Cl)c(Cl)c1Cl | inactive | 15 µM (active)
14 | CCCCCCCCOC(=O)c1ccccc1C(=O)OCCCCCCCC | inactive | –
15 | Cc1cc(O)ccc1Cl | inactive | –
16 | Nn1cnnc1 | inactive | –
17 | O=C(O)C(F)(F)C(F)(F)C(F)(F)C(F)(F)C(F)(F)C(F)(F)C(F)(F)C(F)(F)F | inactive | –
18 | Cc1ccccc1O | inactive | –
19 | C1CC2OC2CC1C1CO1 (stereo not given) | inactive | –
20 | CCNc1nc(NC(C)C)nc(SC)n1 | inactive | –

Row | SMILES | outcome | AC50
21 | O=NN(c1ccccc1)c1ccccc1 | inactive | –
22 | CCCCCCCCCC[N+](C)(C)CCCCCCCCCC | – | 3.03 µM (active)
23 | Clc1ccc(C(c2ccccc2Cl)C(Cl)(Cl)Cl)cc1 (stereo not given) | – | 19.1 µM (active)
24 | CCOP(=S)(OCC)SCSC(C)(C)C | inactive | –
25 | O=C(O)C(F)(F)C(F)(F)C(F)(F)C(F)(F)C(F)(F)C(F)(F)C(F)(F)C(F)(F)C(F)(F)F | – | 30.8 µM (active)
26 | Cc1cc2c3c(c1)C(c1ccccc1)=N[C@@H](NC(=O)c1ccncc1)C(=O)N3CC2 | inactive | –
27 | ClC1=C(Cl)[C@]2(Cl)[C@@H]3[C@@H]4C[C@@H]([C@H]5O[C@@H]45)[C@@H]3[C@@]1(Cl)C2(Cl)Cl | inactive | –
28 | C[C@]12CCC(=O)C=C1CC[C@@H]1[C@@H]2CC[C@@]2(C)[C@H]1CC[C@]2(C)O | inactive | –
29 | Sc1ccccc1 | inactive | –
30 | c1ccc(-c2ccccc2)cc1 | inactive | –
31 | CN(C)CCO | inactive | –
32 | Nc1ccc(-c2ccc(N)cc2)cc1 | inactive | –
33 | CC(C)C(=O)OCC(C)(C)C(OC(=O)C(C)C)C(C)C (stereo not given) | inactive | –
34 | C=CC(N)=O | inactive | –
35 | Cc1cc(-c2ccc(N)c(C)c2)ccc1N | inactive | –
36 | CCOC(=O)C(O)(c1ccc(Cl)cc1)c1ccc(Cl)cc1 | inactive | –
37 | O=C(NC(=O)c1cc(F)c(F)cc1Cl)Nc1cc(F)ccc1N1CCC(C(=O)O)CC1 | inactive | –
38 | Cc1cccc(C)c1N | inactive | –
39 | C[C@]12CCC(=O)C=C1CC[C@@H]1[C@@H]2CC[C@]2(C)C(=O)CC[C@@H]12 | inactive | –
